Results on 21 compounds are retold here after PubChem BioAssay (NCATS).

Results filed as inconclusive are left out. Where a call stands in place of a potency, no number is given. Activity calls are given as the source filed them. The call rests on the fitted dose curve; in most records, active means well fitted cell-killing curve with a large enough effect; inconclusive means small, poorly fitted or top-dose-only effect, or effect the other way; inactive means no such curve, though single readings can be large or run the other way.
Potency means the concentration at half of the fitted maximal effect.

The experiment is described as follows: Cell Viability - LYMP2-004 (AID 966). Further: nearly all actives have a fitted effect of over 65% in size. The note with it: LYMP2-004 lymphoblastoid cell viability, qHTS; series mostly up to 92.2 µM. The text has this:
NIH Chemical Genomics Center [NCGC]
NIH Molecular Libraries Screening Centers Network [MLSCN]
National Institutes of Environmental Health Sciences [NIEHS]
National Toxicology Program [NTP]
We have developed a 1536-well cell-based assay for quantitative high throughput screening (qHTS) against a number of cell lines to determine in vitro cytotoxicity of small molecules. This particular assay uses a human lymphoblastoid cell line (LYMP2-004) purchased from Coriell Institute for Medical Research.
NCGC Assay Protocol Summary:
The CellTiter-Glo luminescent cell viability assay (Promega) is a homogeneous method to measure the number of viable cells in culture. The end point readout of this assay is based on quantitation of intracellular ATP, an indicator of metabolic activity, using the luciferase reaction. Luciferase catalyzes the oxidation of beetle Luciferin to oxyluciferin and light in the presence of ATP. The luminescent signal is proportional to amount of ATP present.
Using the CellTiter-Glo luminescent cell viability assay, the amount of cellular ATP was measured in the lymphoblastoid cell line with complete culture medium following compound treatment for 24 hours. The assay was performed in opaque white Kalypsys 1536-well plates. In the screen, tetraoctylammonium bromide was used as positive control. Library compounds were measured for their ability to cause acute toxicity in the cell line, as reflected by a decrease in intracellular ATP levels, in a concentration-dependent manner. […] AC50 values were determined from concentration-response data modeled with the standard Hill equation.
qHTS protocol for CellTiter Glo lymphoblastoid cellular assay
[Step] [Parameter] [Value] [Description]
1. Reagent; 5 uL; 2500 lymphoblastoid cells/well
2. Time; 5 hr; 37 C incubation
4. Controls; 23 nL; Tetraoctylammonium bromide 6.4pM to 92 uM
5. Time; 24 hr; 37 C incubation
6. Reagent; 5 uL; CellTiter Glo reagent
7. Time; 30 min; Room Temperature
8. Detection; Luminescence; Viewlux plate reader
Keywords: cell viability, cytotoxicity, lymphoblastoid cell line, luminescence, NTPHTS, NTPHTS_NCGC, NIEHS, DSSTox, MLSMR, MLSCN, NIH Roadmap, qHTS, NCGC
(In qHTS, concentration-response curves come from the screen itself.)
Regarding `CN(C)c1ccc(C(=C2C=CC(=[N+](C)C)C=C2)c2ccccc2)cc1`, the Potency was 0.316 µM (active).

Turning to `O=c1cc(-c2ccccc2)oc2ccccc12`, the Potency result was “inactive”. Take `CC1(C)S[C@@H]2[C@H](NC(=O)[C@H](N)c3ccccc3)C(=O)N2[C@H]1C(=O)O`: the Potency result is “inactive”.

Regarding `Nc1ccc(O)c([N+](=O)[O-])c1`, the Potency result is “inactive”.

Turning to `NCCO`, the Potency result was “inactive”. For the compound `CCCOC(=O)c1ccc(O)cc1`, the Potency result is “inactive”. Regarding `N=C1N=C(N)c2cc3ccccc3cc21`, the Potency is 39.8 µM (active).

As to `CN(C)CCC(c1ccc(Cl)cc1)c1ccccn1` (stereo unspecified), the Potency entry is “inactive”. Take `CN1CCC[C@H]1c1cccnc1`: the Potency entry was “inactive”.

`S=c1[nH]c2ccccc2s1`: the Potency result is “inactive”. For the compound `CN(C)c1ccc(N=NS(=O)(=O)O)cc1`, the Potency result was “inactive”. On to `COc1cc(CNC(=O)CCCC/C=C/C(C)C)ccc1O`, for which the Potency entry is “inactive”. For the compound `COc1cc(/C=C/C(=O)CC(=O)/C=C/c2ccc(O)c(OC)c2)ccc1O`, the Potency was 31.6 µM (active). On to `Nc1ccc(O)c(C(=O)O)c1`, for which the Potency result is “inactive”. For the compound `Nc1ccc([N+](=O)[O-])cc1O`, the Potency entry was “inactive”. On to `CCCCCCCCCCCCCCCCCC(=O)O`, for which the Potency result is “inactive”. Take `c1ccc2sc(SSc3nc4ccccc4s3)nc2c1`: the Potency entry was “inactive”. `Nc1nc2ccc([N+](=O)[O-])cc2s1`: the Potency entry was “inactive”. Take `O=C(O)/C=C\C(=O)O`: the Potency entry is “inactive”.

In the case of `C#C[C@]1(O)CC[C@H]2[C@@H]3CCc4cc(O)ccc4[C@H]3CC[C@@]21C`, the Potency result was “inactive”. In the case of `CC(C)NCC(O)COc1cccc2ccccc12` (stereo unspecified), the Potency result is “inactive”.
